BoNT A protease = blocks Botulinum neurotoxin A light chain protease; multiplex microsphere protease substrate cleavage, flow cytometry; inhibition, % at 10 µM; actives 0.17% (n = 360,000); also: plate controls were buffer without enzyme for full effect and enzyme alone for no effect
SSB-PriA inh = inhibitors of Klebsiella pneumoniae PriA binding to SSB C-terminal tail; AlphaScreen SSBct-PriA binding, biotinylated peptide; inhibition, % at 33 µM; actives 0.6% (n = 430,000); in the data active = inhibition mostly above about 37%, no sharp cut-off; inactive = mostly below about 20%;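 also: plate controls were negative control peptide for no effect and reference peptide for full effect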
Bead autofluor = counter-screen for toxin protease inhibitors: compound fluorescence; compound autofluorescence counterscreen, microsphere flow cytometry; stronger effect = higher value; fluorescence intensity (no concentration beside the values); actives 3.1% (n = 360,000); AID 624483; in the data active = fluorescence intensity above about 16000; inconclusive = no clear call, values can overlap the other calls
Anthrax LF prot = inhibitors of Bacillus anthracis lethal factor protease; P15917; multiplex microsphere protease cleavage assay, LF; inhibition, % at 10 µM; actives 0.12% (n = 360,000); also: plate controls were buffer without enzyme for full effect and enzyme alone for no effect
Target sequence (P15917 whole entry, looked up): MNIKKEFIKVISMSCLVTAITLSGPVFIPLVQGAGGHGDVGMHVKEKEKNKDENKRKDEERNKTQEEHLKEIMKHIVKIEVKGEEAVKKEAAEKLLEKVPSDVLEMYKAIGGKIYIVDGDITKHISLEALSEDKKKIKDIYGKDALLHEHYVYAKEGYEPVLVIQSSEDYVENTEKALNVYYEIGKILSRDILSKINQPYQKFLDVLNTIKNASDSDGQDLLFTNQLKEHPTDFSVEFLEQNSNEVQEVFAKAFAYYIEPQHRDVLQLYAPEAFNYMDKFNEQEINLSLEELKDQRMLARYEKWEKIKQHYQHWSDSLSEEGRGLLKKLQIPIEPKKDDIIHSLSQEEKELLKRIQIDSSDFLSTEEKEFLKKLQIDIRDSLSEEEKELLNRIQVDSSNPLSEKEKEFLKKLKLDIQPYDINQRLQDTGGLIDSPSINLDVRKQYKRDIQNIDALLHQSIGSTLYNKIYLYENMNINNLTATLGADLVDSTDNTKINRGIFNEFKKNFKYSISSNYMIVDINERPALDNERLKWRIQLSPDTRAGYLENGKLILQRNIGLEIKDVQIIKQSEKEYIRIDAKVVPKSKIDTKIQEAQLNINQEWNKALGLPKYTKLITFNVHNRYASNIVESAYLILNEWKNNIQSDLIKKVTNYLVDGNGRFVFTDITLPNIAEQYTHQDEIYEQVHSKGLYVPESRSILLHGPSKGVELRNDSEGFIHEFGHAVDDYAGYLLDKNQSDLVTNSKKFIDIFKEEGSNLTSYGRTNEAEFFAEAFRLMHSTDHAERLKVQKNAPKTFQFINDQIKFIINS
BoNT-F LC inh = BoNT F light chain protease inhibition. Multiplex microsphere protease cleavage assay, flow cytometry. inhibition, % at 10 µM. AID 588497. actives 0.22% (n = 360,000); in the data active = inhibition above about 35%, passing the limit was not always enough; inconclusive = no clear call, values can overlap the other calls; also: plate controls were buffer without enzyme for full effect and enzyme alone for no effect
Active calls of the source: *; i = inactive; ? = inconclusive; / = no result given. Only some compounds are listed: those with a hit (about 3.1% of all), similar ones and a draw of the others. Rule as the data show it, unless noted: active = inhibition above about 30%; inconclusive = no clear call, values can overlap the other calls; inactive = below that.

SMILES	BoNT A protease	SSB-PriA inh	Bead autofluor	Anthrax LF prot	BoNT-F LC inh
COc1ccc(N(CC(=O)Nc2ccccc2C(=O)NCc2ccco2)S(C)(=O)=O)cc1	0.5	6.2	22786*	-2.5	0.9
CCN1CCN(c2nc3ccc(OC(=O)c4sc5ccccc5c4Cl)cc3s2)CC1	/	-7.0	/	/	/
CN1C(=O)C(=Cc2ccc(-c3ccccc3)o2)C(=O)N(C)C1=O	/	-12.0	/	/	/
COC(=O)c1cccnc1N1CCN(c2ccccc2F)CC1	?	-14.1	23700*	-3.7	-0.5
CC(C(=O)NC1=NCCS1)N1C(=O)c2ccccc2C1=O (stereo not given)	-1.9	-8.1	23583*	-4.1	-7.3
Cc1nn(C)cc1C=NNC(=O)Cn1nccc1C	/	-19.6	/	/	/
NC(=O)CSc1nnc([C@@H](N)Cc2c[nH]c3ccccc23)o1	-1.0	-15.6	10169	5.4	-0.6
O=C(CN1CC(=O)Oc2ccccc21)OCC(=O)c1ccc(F)cc1	0.5	77.0*	3813	-1.7	2.0
O=C(c1ccccc1)c1c[nH]c(C(=O)NCCCN2CCOCC2)c1	?	-9.2	22011*	-0.8	0.0
CCOC(=O)c1[nH]c(C)c(C(=O)NCCCOC(C)C)c1C	-3.7	-13.9	21373*	-0.7	-4.6
CCOC(CNC(=O)C(=O)Nc1cccc(F)c1)OCC	/	-4.0	/	/	/
Cc1ccc(S(=O)(=O)NCCCCC(NC(=O)OC(C)(C)C)C(=O)O)cc1 (stereo not given)	/	-2.0	/	/	/
CN(C)CCN(C(=O)c1ccc2c(c1)OCCO2)c1nc2cc3c(cc2s1)OCO3	-1.9	14.0	5917	-1.8	-6.1
COc1ccc(-c2cc(=O)oc3cc4occ(C)c4cc23)cc1	1.0	-6.2	22808*	-2.1	1.2
CC(NC(=O)c1ccc(Br)o1)c1ccccc1 (stereo not given)	0.0	-10.3	3244	2.5	0.5
O=C(C1CC(c2ccccc2O)=NO1)N1CCCC1 (stereo not given)	0.2	-2.9	7759	-0.3	3.0
COc1cccc2cc(C(=O)NC[C@H]3CCCN3c3ccccc3)oc12	/	29.0*	/	/	/
COc1ccc(NC(=O)c2cc(S(=O)(=O)N3CCOCC3)ccc2C)cc1S(=O)(=O)N1CCCCC1	0.0	0.7	3883	2.4	2.9
CCc1cc2c(=O)c(-c3nc4ccccc4n3C)c(COCC(=O)O)oc2cc1OC(=O)C(C)(C)C	-3.8	-14.9	17668*	0.0	-5.8
CCCOC(=O)Nc1nnc(CCC)s1	7.0	-5.4	21272*	2.0	10.0
CCCCCn1c(=O)c(C(=O)c2ccccc2)nc2ccccc21	?	8.7	18403*	-11.9	2.7
CCOc1ccc(-n2nnc3c(N4CCN(C(=O)c5cc6ccccc6o5)CC4)ncnc32)cc1	/	-5.0	/	/	/
CCn1cc2nc(SCC(=O)NCCC3=CCCCC3)n(Cc3ccc(C)cc3)c(=O)c2n1	/	-5.0	/	/	/
O=C(NC1CCCCC1)N(Cc1ccco1)CC(O)Cn1c2ccccc2c2ccccc21 (stereo not given)	/	-15.0	/	/	/
O=C(O)CCCCCN1C(=O)CSC1=S	-0.1	-17.0	4102	-4.5	-4.8
SMILES	BoNT A protease	SSB-PriA inh	Bead autofluor	Anthrax LF prot	BoNT-F LC inh
O=C(COC(=O)c1ccc(Cl)s1)c1cc2ccccc2o1	-1.9	-34.9	20753*	-5.0	-4.7
O=C(CCn1nnc2ccccc21)Nc1nnc(COc2ccc(F)cc2)s1	?	-1.7	21872*	-3.3	-1.2
COc1ccc(N2CCN(C(=O)CSc3ncccc3-c3nc4ccccc4[nH]3)CC2)cc1	2.7	-0.4	20130*	5.3	-1.7
O=C(NC(=S)Nc1ccc(N2CCCCC2)cc1)c1ccco1	3.4	43.7	20910*	-14.2	2.4
Cc1ccnc(OCC(=O)N2CCCC2)n1	/	-9.0	/	/	/
Cc1cc(=O)[nH]c(SCCCCCCCCCCSc2nc(C)cc(=O)[nH]2)n1	/	-7.0	/	/	/
COC(=O)Cn1cnc2c(cnn2-c2cccc(Cl)c2)c1=O	/	-11.0	/	/	/
O=C(O)CCNc1cc(N2CCN(C(=O)c3ccco3)CC2)c2noc3c2c1C(=O)c1ccccc1-3	0.7	54.3*	4996	0.5	-5.5
CCCCNC(=S)NNC(=O)c1ccco1	0.2	-20.2	16637*	-1.8	-0.5
COc1ccc(CNc2oc(COc3ccc(Cl)cc3)nc2C#N)cc1	-4.2	1.0	20982*	-3.3	-9.9
CCOc1ccc(-c2cn3c(CC(=O)Nc4c(C)cccc4C)csc3n2)cc1	/	-12.0	/	/	/
Clc1ccc(CSc2ncn(-c3ccccc3)n2)cc1	-6.4	-41.8	21528*	-1.3	-8.3
CCCn1c(=O)[nH]c2ccccc21	-0.3	-4.1	2898	-4.1	-5.5
O=C(CSc1cccc2cccnc12)N/N=C/c1ccc(O)cc1	0.1	i	3333	-0.4	-2.7
Cc1ccc(C(=O)Nc2nc(-c3ccccn3)cs2)cc1S(=O)(=O)N1CCCCC1	/	64.5*	/	/	/
CCOC(=O)CSc1nnc(CSc2nc3sc4c(c3c(=O)[nH]2)CCC4)n1C	-0.3	-9.4	9729	5.3	6.9
Cc1onc(-c2ccccc2Cl)c1C(=O)Nc1nc2ccc(S(=O)(=O)N(C)C)cc2s1	/	-3.0	/	/	/
CCOC(=O)c1c(-c2cccs2)csc1NC(=O)CC(C)C	0.5	-62.2	4044	-0.3	-9.0
CS(=O)(=O)N(CC(=O)N1CCCCCC1)Cc1ccc(Cl)cc1	?	-11.6	22456*	-0.7	4.4
CCc1ccc(N=c2c([N+](=O)[O-])nn(-c3ccccc3)n2O)cc1	-1.7	69.9*	8681	-7.6	-34.4
Cc1cc(C)cc(NC(=O)C(=O)NCC(c2ccc(N(C)C)cc2)N2CCN(C)CC2)c1 (stereo not given)	/	6.0	/	/	/
CSc1ccc(-n2cccn2)nn1	/	0.0	/	/	/
O=C(NCCn1ncccc1=O)c1ccc2c(c1)OCO2	/	-5.0	/	/	/
COc1ccc(-c2ccc(=O)n(CCNC(=O)c3cc(N4CCCC4)ncn3)n2)cc1	/	-3.0	/	/	/
COc1ccc(C(=O)N2CCC(C(=O)c3ccc(F)cc3)CC2)cc1	0.8	-8.3	9120	-2.0	4.1
SMILES	BoNT A protease	SSB-PriA inh	Bead autofluor	Anthrax LF prot	BoNT-F LC inh
CCOC(=O)N1CCC(Nc2c(-c3ccccc3)c(=O)c2=O)CC1	1.3	5.0	20189*	0.1	5.3
Cc1noc(C)c1C(=O)OC(C(=O)NC1CCCC1)c1ccc(F)cc1 (stereo not given)	-5.0	6.5	22114*	-1.1	-6.3
Cc1nn(S(=O)(=O)N2CCCC2)c(C)c1C	/	-11.0	/	/	/
Cc1c(C)c2ccc(OCC(=O)N(C)C)c(C)c2oc1=O	-0.6	-0.9	4965	-2.4	2.5
COc1ccccc1NC(=O)/C=C1\SC(=O)NC1=O	/	6.0	/	/	/
C(=C\CSc1cccc2cccnc12)/CSc1cccc2cccnc12	/	47.5	/	/	/
CCOC(=O)C(Nc1ccc2ccccc2c1)C(=O)OCC	0.5	57.6*	2352	-0.9	-12.2
CCS(CC)=NS(=O)(=O)c1ccc(NC(C)=O)cc1	1.9	-3.0	4549	0.7	37.4*
COc1cc(NC(=O)CSc2ncccc2C(=O)OC(C)C)cc(OC)c1	-2.0	-8.3	23173*	0.5	-3.0
C=CCOC(=O)C1=C(C)OC(N)=C(C(=O)OCC)C12C(=O)N(CC(N)=O)c1ccccc12 (stereo not given)	?	-9.8	19254*	2.2	3.2

Screening results from PubChem.
